The source of these data is PubChem BioAssay (EPA / NIEHS).

The structures appear in SMILES notation. The source made the active and inactive calls. Rule for the calls: active = hit-call score of the fitted dose curve at least 0.9, where 1 is the maximum; inactive = score below 0.9.

The nature of this assay: CCTE_Harrill_HTTr_Viability_MCF7: CCTE's 6-hour Cell Viability Assessment for the High-Throughput Transcriptomics (HTTr) Platform, in MCF-7 cells cultured in DMEM + 10% fetal bovine serum, Harrill Lab (AID 2284010). The source says: This is a cell-based assay that evaluates cell viability using high content imaging to evaluate membrane integrity using propidium iodide dye exclusion in a 384 well format.One of seven assay components measured from the CCTE_Harrill_HTTr_Viability assay. This was part of a full screening experiment. This is a cell-based assay that evaluates cell viability in MCF-7 cells cultured in DMEM + 10% fetal bovine serum. High content imaging is used to evaluate membrane integrity using propidium iodide dye exclusion. Measurements are taken at 6 hours after chemical dosing in 384-well format.The assay component endpoint CCTE_Harrill_HTTr_Viability_MCF7 was analyzed with bidirectional fitting relation to DMSO as the negative control and baseline of activity. Using a type of viability reporter, gain-of-signal activity can be used to evaluate membrane integrity using propidium iodide dye exclusion to understand changes in cytotoxicity. To generalize the intended target to other relatable targets, this assay endpoint is annotated to cell cycle, where the subfamily is cytotoxicity.
Chemicals were tested in MCF7 cells in an eight point dilution series with a six hour exposure duration.
Turning to `CC(=O)OCCc1ccccc1`, the result was inactive.

Turning to `CC(=O)OC/C=C(/C)CCC=C(C)C`, the result was inactive.

`COC(=O)C=Cc1ccccc1`: the outcome was inactive.

Consider `CC(C)(O)Cc1ccccc1`, for which the result was inactive.

For `N#Cc1ccc(C(c2ccc(C#N)cc2)n2cncn2)cc1`, the result was inactive.

In the case of `CCCCOCCOC(=O)COc1ccc(Cl)cc1Cl`, the outcome was inactive.

Turning to `C=CCCCCCCCCC=O`, the outcome was inactive.

Consider `CC(=O)OC1CCCCC1C(C)(C)C` (stereo not given), for which the result was inactive.

On to `N#Cc1ccc(C2CCCc3cncn32)cc1` (stereo not given), for which the result was inactive.

In the case of `C=C(C)[C@@H]1CC=C(C)CC1`, the result was inactive.

Take `CCCCC1C(=O)N(c2ccccc2)N(c2ccccc2)C1=O`: the result was inactive.

With `Oc1ccc(/C=C/c2cc(O)cc(O)c2)cc1`, the outcome was inactive.

With `CC(C)(C)NC(=O)[C@H]1CC[C@H]2[C@@H]3CC[C@H]4NC(=O)C=C[C@]4(C)[C@H]3CC[C@]12C`, the outcome was inactive.

In the case of `CC(=O)c1ccc(S(=O)(=O)NC(=O)NC2CCCCC2)cc1`, the result was inactive.

For the compound `Cc1ccc([N+](=O)[O-])cc1N`, the outcome was inactive.

`Cc1ccc(C)c(OCCCC(C)(C)C(=O)O)c1`: the result was inactive.

`CC(C)CO`: the result was inactive.

For the compound `CC(=O)c1ccccc1O`, the outcome was inactive.

Turning to `CC=CC(=O)OCC(C)C`, the outcome was inactive.

For `C=C(C)C1CC=C(C)CC1` (stereo not given), the result was inactive.

Consider `CCCc1ccc(O)c(OC)c1`, for which the outcome was inactive.

Consider `O=C(O)C1CCC(C(=O)O)CC1` (stereo not given), for which the result was inactive.

On to `C=C[C@@]1(C)CC(=O)[C@]2(O)[C@@]3(C)[C@@H](O)CCC(C)(C)[C@@H]3[C@H](O)[C@H](OC(C)=O)[C@@]2(C)O1`, for which the result was inactive.

`CC(C)=CCl`: the result was inactive.

For the compound `C=C1C[C@H]2[C@@H]3C=C(C)C4=CC(=O)CC[C@]4(C)[C@H]3CC[C@]2(C)[C@@]1(OC(C)=O)C(C)=O`, the result was inactive.

For the compound `CC(C)[N+](C)(CCOC(=O)C1c2ccccc2Oc2ccccc21)C(C)C`, the outcome was inactive.

Turning to `CCCCCCCC(=O)OCC(COC(=O)CCCCCCC)OC(=O)CCCCCCC`, the result was inactive.

For `COC(Cc1ccccc1)OC`, the result was inactive.

As for `Oc1c(Cl)cc(Cl)c(Cl)c1Cl`, the result was inactive.

Regarding `CN(C)c1ccc2nc3ccc(=[N+](C)C)cc-3sc2c1`, the result was inactive.

In the case of `CC(=O)OCc1ccccc1`, the outcome was inactive.

Regarding `CCCCC(C=O)CC` (stereo not given), the outcome was inactive.

As for `CCCCCCCCCCCCC`, the outcome was inactive.

With `CC(=O)CCC1=C(C)CCCC1(C)C`, the outcome was inactive.

For the compound `CC(C)(CO)C(O)C(=O)NCCCO` (stereo not given), the outcome was inactive.

As for `O=C(O)/C=C/c1ccccc1`, the result was inactive.

`CCC(C)c1ccccc1` (stereo not given): the outcome was inactive.

For `C=Cc1ccc(OC(C)=O)cc1`, the result was inactive.

Turning to `O=C(OCc1ccccc1)c1ccc(O)cc1`, the result was inactive.

Regarding `C1CNCCN1`, the outcome was inactive.
